Results filed as inconclusive are left out. A call without a number means that no potency is given here. Calls of active or inactive are those of the source. The call rests on the fitted dose curve; in most records, active means well fitted curve in the direction sought with a large enough effect; inconclusive means small, poorly fitted or top-dose-only effect, or another doubt; inactive means no such curve, though single readings can be large; an effect the other way counts as inactive or inconclusive.
Tests used:
[1] = target: Glucagon-like peptide 1 receptor (Homo sapiens) (UniProt P43220); experiment: qHTS of GLP-1 Receptor Agonists: LOPAC Validation (AID 624148);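 further: luminescence from a luciferase reporter switched on by cAMP; higher luminescence signal means agonism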
Glucagon-like peptide 1 receptor (Homo sapiens), sequence (P43220 whole entry, looked up): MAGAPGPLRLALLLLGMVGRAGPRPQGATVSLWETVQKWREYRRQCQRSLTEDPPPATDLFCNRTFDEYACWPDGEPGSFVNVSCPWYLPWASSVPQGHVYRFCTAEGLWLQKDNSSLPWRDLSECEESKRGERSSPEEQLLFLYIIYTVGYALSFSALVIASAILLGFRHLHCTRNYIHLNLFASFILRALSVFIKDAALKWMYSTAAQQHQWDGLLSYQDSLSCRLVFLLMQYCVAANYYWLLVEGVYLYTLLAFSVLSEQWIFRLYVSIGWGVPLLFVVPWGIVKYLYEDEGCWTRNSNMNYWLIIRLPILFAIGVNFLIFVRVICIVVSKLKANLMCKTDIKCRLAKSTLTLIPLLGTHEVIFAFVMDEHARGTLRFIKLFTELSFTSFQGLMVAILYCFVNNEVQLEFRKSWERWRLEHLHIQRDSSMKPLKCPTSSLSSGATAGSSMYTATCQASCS
Method in brief: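 Agonism scored as increased luciferase luminescence driven by cAMP in HEK293 clones carrying GLP-1R. Cells settled 12 hours, received compound for 4-6 hr at 37 deg C, 5% CO2, and were read after 12 min detection reagent at RT.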

[2] = qHTS of Nrf2 Activators: LOPAC Validation (AID 624149)
Method in brief: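 AREc32 cells carrying an ARE-driven firefly luciferase were grown overnight in OPTI-MEM with 5% FBS, then exposed to compounds for 24 hr at 37 deg C. Luciferase signal was read after 30 min with Steady-Glo at RT.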

[3] = HTS Assay for Allosteric Antagonists of the Human D2 Dopamine Receptor: Hit Validation in HTRF (AID 624455);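 further: stable D1 dopamine receptor cell line scored for blocking the D1 response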
Method in brief: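 Hits were examined in an HTRF assay using cells stably expressing the D1 dopamine receptor, scoring inhibition of the D1-mediated response. The preceding primary screen tracked calcium flux after an EC80 dopamine addition in force-coupled, inducible Hek293 Trex D2 cells.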

In the case of `CC(=O)NCCc1c[nH]c2ccccc12`, the outcome [1] is reported as “inactive”, the outcome [2] is reported as “inactive” and the Potency [3] is reported as “inactive”.
With `NCCc1c[nH]c2ccc(O)cc12` the outcome [1] was “inactive”, the outcome [2] was “inactive” and the Potency [3] was “inactive”.
With `C[C@@H](N)Cc1cnc[nH]1` the outcome [1] was “inactive”, the outcome [2] was “inactive” and the Potency [3] was “inactive”.
For `c1ccc(C2(c3ccccc3)CC2C2=NCCN2)cc1` (configuration not stated), the outcome [1] was “inactive”, the outcome [2] was “inactive” and the Potency [3] was “inactive”.
In the case of `C=CCN1CC[C@]23CCCCC2[C@H]1Cc1ccc(O)cc13` (some centres not stated), the outcome [1] is reported as “inactive”, the outcome [2] is reported as “inactive” and the Potency [3] is reported as “inactive”.
For `Clc1cnc(Oc2ccc(Oc3ncc(Cl)cc3Cl)cc2)c(Cl)c1`, the outcome [1] was “inactive”, the outcome [2] was “inactive” and the Potency [3] was “inactive”.
For `CCCN(CCC)C1CCc2ccc(O)cc2C1` (configuration not stated), the outcome [1] was “inactive” and the outcome [2] was “inactive”.
With `Cc1nccc2c1[nH]c1ccccc12` the outcome [1] was “inactive”, the outcome [2] was “inactive” and the Potency [3] was “inactive”.
In the case of `CC1=NN=C(c2ccc(N)cc2)c2cc3c(cc2C1)OCO3`, the outcome [1] is reported as “inactive”, the outcome [2] is reported as “inactive” and the Potency [3] is reported as “inactive”.
For `O=C(O)[C@@H]1CCN1`, the outcome [1] was “inactive”, the outcome [2] was “inactive” and the Potency [3] was “inactive”.
With `CCCN1CCC[C@H](c2cccc(O)c2)C1` the outcome [1] was “inactive” and the outcome [2] was “inactive”.
For `C#CCOC(=O)C1=CCCN(C)C1`, the outcome [1] was “inactive”, the outcome [2] was “inactive” and the Potency [3] was “inactive”.
With `Cc1c(C(=O)c2cccc3ccccc23)c2cccc3c2n1[C@H](CN1CCOCC1)CO3` the outcome [1] was “inactive”, the outcome [2] was “inactive” and the Potency [3] was “inactive”.
With `CC(C)Oc1cccnc1N(C)C1CCN(Cc2ccccc2)CC1` the outcome [1] was “inactive”, the outcome [2] was “inactive” and the Potency [3] was “inactive”.
With `NC(CP(=O)(O)O)C(=O)O` (configuration not stated) the outcome [1] was “inactive”, the outcome [2] was “inactive” and the Potency [3] was “inactive”.
For `NCCc1c[nH]c2ccccc12`, the outcome [1] was “inactive” and the outcome [2] was “inactive”.
For `CNCCc1c[nH]c2ccc(O)cc12`, the outcome [1] was “inactive”, the outcome [2] was “inactive” and the Potency [3] was “inactive”.
For `c1ccc2sc(C3(N4CCCCC4)CCCCC3)cc2c1`, the outcome [1] was “inactive”, the outcome [2] was “inactive” and the Potency [3] was “inactive”.
For `NC1CC1c1ccccc1` (configuration not stated), the outcome [1] was “inactive” and the outcome [2] was “inactive”.
For `COc1cc(C(O)CN)ccc1O` (configuration not stated), the outcome [1] was “inactive”, the outcome [2] was “inactive” and the Potency [3] was “inactive”.
With `O=C(O)Cc1cnc[nH]1` the outcome [1] was “inactive”, the outcome [2] was “inactive” and the Potency [3] was “inactive”.
With `C[C@]12N[C@H](Cc3ccccc31)c1ccccc12` the outcome [1] was “inactive”, the outcome [2] was “inactive” and the Potency [3] was “inactive”.
In the case of `c1ccc(CCCN2CCN(CCOC(c3ccccc3)c3ccccc3)CC2)cc1`, the outcome [1] is reported as “inactive”, the outcome [2] is reported as “inactive” and the Potency [3] is reported as “inactive”.
For `CCCN(CCC)[C@@H]1CCc2ccc(O)cc2C1`, the outcome [1] was “inactive” and the outcome [2] was “inactive”.
For `C[C@]12CCC3C(CC[C@H]4C[C@H](O)CC[C@]34C)C1CC[C@@H]2C(=O)CO` (some centres not stated), the outcome [1] was “inactive”, the outcome [2] was “inactive” and the Potency [3] was “inactive”.
In the case of `CN[C@@H]1C[C@@H](c2ccc(Cl)c(Cl)c2)c2ccccc21`, the outcome [1] is reported as “inactive”, the outcome [2] is reported as “inactive” and the Potency [3] is reported as “inactive”.
With `CC(C)NC(C)Cc1ccc(I)cc1` (configuration not stated) the outcome [1] was “inactive”, the outcome [2] was “inactive” and the Potency [3] was “inactive”.
For `C[N+]1(C)C2CCC1CC(OC(=O)C(CO)c1ccccc1)C2` (configuration not stated), the outcome [1] was “inactive”, the outcome [2] was “inactive” and the Potency [3] was “inactive”.
For `S=C(NC1CCCCC1)N1CCC(c2cnc[nH]2)CC1`, the outcome [1] was “inactive”, the outcome [2] was “inactive” and the Potency [3] was “inactive”.
In the case of `C/C=C(/C)C(=O)O[C@H]1C(C)=C2[C@H]([C@@H]1OC(=O)CCCCCCC)[C@@](C)(OC(C)=O)C[C@H](OC(=O)CCC)[C@@]1(O)[C@H]2OC(=O)[C@@]1(C)O`, the outcome [1] is reported as “inactive”, the outcome [2] is reported as “inactive” and the Potency [3] is reported as “inactive”.
In the case of `CC[C@@]1(O)C(=O)OCc2c1cc1n(c2=O)Cc2cc3ccccc3nc2-1`, the outcome [1] is reported as “inactive”, the outcome [2] is reported as “inactive” and the Potency [3] is reported as “inactive”.
For `CC(=O)[C@H]1CCC2C3CC[C@H]4C[C@H](O)CC[C@]4(C)C3CC[C@@]21C` (some centres not stated), the outcome [1] was “inactive” and the outcome [2] was “inactive”.
With `CS(=N)(=O)CC[C@H](N)C(=O)O` (some centres not stated) the outcome [1] was “inactive” and the outcome [2] was “inactive”.
In the case of `COC(=O)[C@@H](N)CCCN=C(N)N[N+](=O)[O-]`, the outcome [1] is reported as “inactive”, the outcome [2] is reported as “inactive” and the Potency [3] is reported as “inactive”.
For `NC(CCP(=O)(O)O)C(=O)O` (configuration not stated), the outcome [1] was “inactive”, the outcome [2] was “inactive” and the Potency [3] was “inactive”.
In the case of `CC[C@@H](C(N)=O)N1CCCC1=O`, the outcome [1] is reported as “inactive”, the outcome [2] is reported as “inactive” and the Potency [3] is reported as “inactive”.
For `C[C@@H]1O[C@H](C[N+](C)(C)C)C[C@H]1O`, the outcome [1] was “inactive”, the outcome [2] was “inactive” and the Potency [3] was “inactive”.
For `NC(=NCCC[C@H](N)C(=O)O)N[N+](=O)[O-]`, the outcome [1] was “inactive”, the outcome [2] was “inactive” and the Potency [3] was “inactive”.
